{
  "source": "the supplement of paper PMC4466140",
  "binders": {"B1": {"name": "unnamed (peptide)", "chain": "QHQQRQPKRPKRYSL"}},
  "experiment_in_all_cases": "SPOT peptide array binding signal intensity (averaged, normalized) (arbitrary units (background-subtracted, floor 0; scale differs between SH3 domains)); higher = stronger binding of the SH3 domain to the peptide",
  "key": {"AgAbp1": {"target": "AgAbp1", "method_in_brief": "(§1)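 E. coli BL21(DE3) was used to express GST-fused SH3 domains from four yeast species, which were then purified on glutathione Sepharose. These were incubated at 10 μg/ml in TBS-based blocking buffer overnight at 4°C on cellulose membranes carrying synthetic 15-mer peptides, in which cysteines were replaced by serines. Binding signal is the replicate average of normalized, background-subtracted spot intensity, in arbitrary units that differ between domains.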"}, "AgBbc1": {"target": "AgBbc1", "method_in_brief": "as §1"}, "AgBem1-D1": {"target": "AgBem1-D1", "method_in_brief": "as §1"}, "AgBzz1-D1": {"target": "AgBzz1-D1", "method_in_brief": "as §1"}, "AgBzz1-D2": {"target": "AgBzz1-D2", "method_in_brief": "as §1"}, "AgCyk3": {"target": "AgCyk3", "method_in_brief": "as §1"}, "AgFus1": {"target": "AgFus1", "method_in_brief": "as §1"}, "AgHof1": {"target": "AgHof1", "method_in_brief": "as §1"}, "AgHse1": {"target": "AgHse1", "method_in_brief": "as §1"}, "AgLsb1": {"target": "AgLsb1", "method_in_brief": "as §1"}, "AgLsb4": {"target": "AgLsb4", "method_in_brief": "as §1"}, "AgMyo5": {"target": "AgMyo5", "method_in_brief": "as §1"}, "AgNbp2": {"target": "AgNbp2", "method_in_brief": "as §1"}, "AgRvs167": {"target": "AgRvs167", "method_in_brief": "as §1"}, "AgSho1": {"target": "AgSho1", "method_in_brief": "as §1"}, "AgSla1-D1-D2": {"target": "AgSla1-D1-D2", "method_in_brief": "as §1"}, "AgSla1-D3": {"target": "AgSla1-D3", "method_in_brief": "as §1"}, "CaAbp1-D1": {"target": "CaAbp1-D1", "method_in_brief": "as §1"}, "CaAbp1-D2": {"target": "CaAbp1-D2", "method_in_brief": "as §1"}, "CaBbc1": {"target": "CaBbc1", "method_in_brief": "as §1"}, "CaBem1-D1": {"target": "CaBem1-D1", "method_in_brief": "as §1"}, "CaBzz1-D1": {"target": "CaBzz1-D1", "method_in_brief": "as §1"}, "CaBzz1-D2": {"target": "CaBzz1-D2", "method_in_brief": "as §1"}, "CaCyk3": {"target": "CaCyk3", "method_in_brief": "as §1"}, "CaFus1": {"target": "CaFus1", "method_in_brief": "as §1"}, "CaHof1": {"target": "CaHof1", "method_in_brief": "as §1"}, "CaHse1": {"target": "CaHse1", "method_in_brief": "as §1"}, "CaLsb1": {"target": "CaLsb1", "method_in_brief": "as §1"}, "CaLsb4": {"target": "CaLsb4", "method_in_brief": "as §1"}, "CaMyo5": {"target": "CaMyo5", "method_in_brief": "as §1"}, "CaNbp2": {"target": "CaNbp2", "method_in_brief": "as §1"}, "CaRvs167": {"target": "CaRvs167", "method_in_brief": "as §1"}, "CaRvs167-3": {"target": "CaRvs167-3", "method_in_brief": "as §1"}, "CaSho1": {"target": "CaSho1", "method_in_brief": "as §1"}, "CaSla1-D1-D2": {"target": "CaSla1-D1-D2", "method_in_brief": "as §1"}, "CaSla1-D3": {"target": "CaSla1-D3", "method_in_brief": "as §1"}, "ScAbp1": {"target": "ScAbp1", "method_in_brief": "as §1"}, "ScBbc1": {"target": "ScBbc1", "method_in_brief": "as §1"}, "ScBem1-D1": {"target": "ScBem1-D1", "method_in_brief": "as §1"}, "ScBzz1-D1": {"target": "ScBzz1-D1", "method_in_brief": "as §1"}, "ScBzz1-D2": {"target": "ScBzz1-D2", "method_in_brief": "as §1"}, "ScCyk3": {"target": "ScCyk3", "method_in_brief": "as §1"}, "ScFus1": {"target": "ScFus1", "method_in_brief": "as §1"}, "ScHof1": {"target": "ScHof1", "method_in_brief": "as §1"}, "ScHse1": {"target": "ScHse1", "method_in_brief": "as §1"}, "ScLsb1": {"target": "ScLsb1", "method_in_brief": "as §1"}, "ScLsb2": {"target": "ScLsb2", "method_in_brief": "as §1"}, "ScLsb3": {"target": "ScLsb3", "method_in_brief": "as §1"}, "ScLsb4": {"target": "ScLsb4", "method_in_brief": "as §1"}, "ScMyo3": {"target": "ScMyo3", "method_in_brief": "as §1"}, "ScMyo5": {"target": "ScMyo5", "method_in_brief": "as §1"}, "ScNbp2": {"target": "ScNbp2", "method_in_brief": "as §1"}, "ScPex13": {"target": "ScPex13", "method_in_brief": "as §1"}, "ScRvs167": {"target": "ScRvs167", "method_in_brief": "as §1"}, "ScSho1": {"target": "ScSho1", "method_in_brief": "as §1"}, "ScSla1-D1-D2": {"target": "ScSla1-D1-D2", "method_in_brief": "as §1"}, "ScSla1-D3": {"target": "ScSla1-D3", "method_in_brief": "as §1"}, "SpAbp1-D1": {"target": "SpAbp1-D1", "method_in_brief": "as §1"}, "SpBbc1": {"target": "SpBbc1", "method_in_brief": "as §1"}, "SpBzz1-D1": {"target": "SpBzz1-D1", "method_in_brief": "as §1"}},
  "data": [
    {"binder": "B1", "values": [
      {"measurement": "SPOT peptide array binding signal intensity", "setting": "AgAbp1", "value": 147},
      {"measurement": "SPOT peptide array binding signal intensity", "setting": "AgBbc1", "value": 293},
      {"measurement": "SPOT peptide array binding signal intensity", "setting": "AgBem1-D1", "value": 112},
      {"measurement": "SPOT peptide array binding signal intensity", "setting": "AgBzz1-D1", "value": 55.5},
      {"measurement": "SPOT peptide array binding signal intensity", "setting": "AgBzz1-D2", "value": 19},
      {"measurement": "SPOT peptide array binding signal intensity", "setting": "AgCyk3", "value": 11},
      {"measurement": "SPOT peptide array binding signal intensity", "setting": "AgFus1", "value": 98.5},
      {"measurement": "SPOT peptide array binding signal intensity", "setting": "AgHof1", "value": 34.5},
      {"measurement": "SPOT peptide array binding signal intensity", "setting": "AgHse1", "value": 353},
      {"measurement": "SPOT peptide array binding signal intensity", "setting": "AgLsb1", "value": 15},
      {"measurement": "SPOT peptide array binding signal intensity", "setting": "AgLsb4", "value": 151},
      {"measurement": "SPOT peptide array binding signal intensity", "setting": "AgMyo5", "value": 1.5},
      {"measurement": "SPOT peptide array binding signal intensity", "setting": "AgNbp2", "value": 654},
      {"measurement": "SPOT peptide array binding signal intensity", "setting": "AgRvs167", "value": 6},
      {"measurement": "SPOT peptide array binding signal intensity", "setting": "AgSho1", "value": 12},
      {"measurement": "SPOT peptide array binding signal intensity", "setting": "AgSla1-D1-D2", "value": 288},
      {"measurement": "SPOT peptide array binding signal intensity", "setting": "AgSla1-D3", "value": 3.5},
      {"measurement": "SPOT peptide array binding signal intensity", "setting": "CaAbp1-D1", "value": 1050},
      {"measurement": "SPOT peptide array binding signal intensity", "setting": "CaAbp1-D2", "value": 639},
      {"measurement": "SPOT peptide array binding signal intensity", "setting": "CaBbc1", "value": 792},
      {"measurement": "SPOT peptide array binding signal intensity", "setting": "CaBem1-D1", "value": 20},
      {"measurement": "SPOT peptide array binding signal intensity", "setting": "CaBzz1-D1", "value": 59},
      {"measurement": "SPOT peptide array binding signal intensity", "setting": "CaBzz1-D2", "value": 94},
      {"measurement": "SPOT peptide array binding signal intensity", "setting": "CaCyk3", "value": 211},
      {"measurement": "SPOT peptide array binding signal intensity", "setting": "CaFus1", "value": 126},
      {"measurement": "SPOT peptide array binding signal intensity", "setting": "CaHof1", "value": 2},
      {"measurement": "SPOT peptide array binding signal intensity", "setting": "CaHse1", "value": 175},
      {"measurement": "SPOT peptide array binding signal intensity", "setting": "CaLsb1", "value": 2.5},
      {"measurement": "SPOT peptide array binding signal intensity", "setting": "CaLsb4", "value": 1810},
      {"measurement": "SPOT peptide array binding signal intensity", "setting": "CaMyo5", "value": 12},
      {"measurement": "SPOT peptide array binding signal intensity", "setting": "CaNbp2", "value": 492},
      {"measurement": "SPOT peptide array binding signal intensity", "setting": "CaRvs167", "value": 18.5},
      {"measurement": "SPOT peptide array binding signal intensity", "setting": "CaRvs167-3", "value": 38.2},
      {"measurement": "SPOT peptide array binding signal intensity", "setting": "CaSho1", "value": 56.5},
      {"measurement": "SPOT peptide array binding signal intensity", "setting": "CaSla1-D1-D2", "value": 558},
      {"measurement": "SPOT peptide array binding signal intensity", "setting": "CaSla1-D3", "value": 26.2},
      {"measurement": "SPOT peptide array binding signal intensity", "setting": "ScAbp1", "value": 43},
      {"measurement": "SPOT peptide array binding signal intensity", "setting": "ScBbc1", "value": 251},
      {"measurement": "SPOT peptide array binding signal intensity", "setting": "ScBem1-D1", "value": 14},
      {"measurement": "SPOT peptide array binding signal intensity", "setting": "ScBzz1-D1", "value": 9},
      {"measurement": "SPOT peptide array binding signal intensity", "setting": "ScBzz1-D2", "value": 12},
      {"measurement": "SPOT peptide array binding signal intensity", "setting": "ScCyk3", "value": 216},
      {"measurement": "SPOT peptide array binding signal intensity", "setting": "ScFus1", "value": 54.5},
      {"measurement": "SPOT peptide array binding signal intensity", "setting": "ScHof1", "value": "≤ 0"},
      {"measurement": "SPOT peptide array binding signal intensity", "setting": "ScHse1", "value": 409},
      {"measurement": "SPOT peptide array binding signal intensity", "setting": "ScLsb1", "value": 25.8},
      {"measurement": "SPOT peptide array binding signal intensity", "setting": "ScLsb2", "value": 45},
      {"measurement": "SPOT peptide array binding signal intensity", "setting": "ScLsb3", "value": 1410},
      {"measurement": "SPOT peptide array binding signal intensity", "setting": "ScLsb4", "value": 140},
      {"measurement": "SPOT peptide array binding signal intensity", "setting": "ScMyo3", "value": 4.25},
      {"measurement": "SPOT peptide array binding signal intensity", "setting": "ScMyo5", "value": 7.75},
      {"measurement": "SPOT peptide array binding signal intensity", "setting": "ScNbp2", "value": 620},
      {"measurement": "SPOT peptide array binding signal intensity", "setting": "ScPex13", "value": 88.8},
      {"measurement": "SPOT peptide array binding signal intensity", "setting": "ScRvs167", "value": 129},
      {"measurement": "SPOT peptide array binding signal intensity", "setting": "ScSho1", "value": 196},
      {"measurement": "SPOT peptide array binding signal intensity", "setting": "ScSla1-D1-D2", "value": 372},
      {"measurement": "SPOT peptide array binding signal intensity", "setting": "ScSla1-D3", "value": 22.2},
      {"measurement": "SPOT peptide array binding signal intensity", "setting": "SpAbp1-D1", "value": 426},
      {"measurement": "SPOT peptide array binding signal intensity", "setting": "SpBbc1", "value": 31},
      {"measurement": "SPOT peptide array binding signal intensity", "setting": "SpBzz1-D1", "value": 250}
    ]}
  ]
}
